Results: PubChem BioAssay (NCATS)
Inconclusive results are not listed. The source made the active and inactive calls. Calls come from the whole dose curve; as a rule, active = well fitted curve in the direction sought with a large enough effect; inconclusive = small, poorly fitted or top-dose-only effect, or another doubt; inactive = no such curve, though single readings can be large; an effect the other way counts as inactive or inconclusive.

Key:
[1] = Cellular Toxicity (caspase-3) Mesangial (AID 660); conditions: mesangial cells, normalized: DMSO 0%, 100 µM tamoxifen 100%; at 91.7 µM (top of the series);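 note: cells exposed to compound for 16 h before the caspase read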
Summary of the method: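 Human renal glomerular mesangial cells (1000/well) were treated with compounds for 16 h at 37 °C in complete medium, then caspase 3/7 activity was read by Caspase-Glo luminescence. Data were normalized to DMSO and 100 uM tamoxifen; AC50 from Hill fits.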

[2] = Cellular Toxicity (caspase-3) SK-N-SH (AID 661);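 note: 0% = DMSO basal and 100% = 10 µM staurosporine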
Summary of the method: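 SK-N-SH human neuroblastoma cells (1500/well) were treated with compounds for 16 hr at 37 °C in complete medium; caspase 3/7 activity was read by Caspase-Glo luminescence. AC50 came from Hill fits of data normalized to DMSO and 10 uM staurosporine.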

[3] = Cellular Toxicity (caspase-3) H-4-II-E (AID 663); conditions: H-4-II-E rat hepatoma, scaled: DMSO 0%, 100 µM tamoxifen 100%; at 92.2 µM (top of the series);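 note: cells exposed to compound for 16 hr before readout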
Summary of the method: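 Apoptosis induction is scored as increased luminescence from caspase 3/7 substrate cleavage in rat hepatoma H-4-II-E cells exposed to compound for 16 hr. Activity is scaled between DMSO and 100 uM tamoxifen.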

[4] = Cellular Toxicity (caspase-3) N2a (AID 665);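 note: compound exposure lasted 16 h at 37 °C before readout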
Summary of the method: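 Mouse N2a neuroblastoma cells (1500/well) were treated with compounds for 16 h at 37 °C, then caspase-3/7 activity was read by Caspase-Glo luminescence after 1 h at room temperature. Data were normalized to DMSO and 10 uM staurosporine; AC50 from Hill fits.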

[5] = Cellular Toxicity (caspase-3) NIH 3T3 (AID 666);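 note: caspase signal read after 16 h compound exposure; 0% = DMSO basal and 100% = 100 µM tamoxifen stimulation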
Summary of the method: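 Mouse NIH 3T3 fibroblasts (1000 cells/well) were treated with compound for 16 hr at 37°C in complete medium; caspase-3/7 activity was read by Caspase-Glo luminescence. Normalized to DMSO and 100 uM tamoxifen; AC50 from Hill fits.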

[6] = Cellular Toxicity (caspase-3) Renal Proximal Tubule (AID 667); conditions: Potency: caspase-3 activation;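 note: cells exposed to compound for 16 hours at 37 °C before detection; 0% = DMSO basal and 100% = 10 µM staurosporine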
Summary of the method: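 AC50 derived by standard Hill fit of concentration-response data, normalized between DMSO basal and 10 uM staurosporine as 100% stimulation. Cells: primary rat kidney proximal tubule, 16 h treatment at 37 °C.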

[7] = target: Cytochrome P450 3A4 (Homo sapiens) (UniProt P08684); test: qHTS Assay for Inhibitors and Substrates of Cytochrome P450 3A4 (AID 884); note: % is set by controls: 0 for no effect and ±100 for the full control effect; nearly all actives have a fitted effect of over 50% in size
Chain of Cytochrome P450 3A4 (Homo sapiens) (P08684 whole entry, looked up): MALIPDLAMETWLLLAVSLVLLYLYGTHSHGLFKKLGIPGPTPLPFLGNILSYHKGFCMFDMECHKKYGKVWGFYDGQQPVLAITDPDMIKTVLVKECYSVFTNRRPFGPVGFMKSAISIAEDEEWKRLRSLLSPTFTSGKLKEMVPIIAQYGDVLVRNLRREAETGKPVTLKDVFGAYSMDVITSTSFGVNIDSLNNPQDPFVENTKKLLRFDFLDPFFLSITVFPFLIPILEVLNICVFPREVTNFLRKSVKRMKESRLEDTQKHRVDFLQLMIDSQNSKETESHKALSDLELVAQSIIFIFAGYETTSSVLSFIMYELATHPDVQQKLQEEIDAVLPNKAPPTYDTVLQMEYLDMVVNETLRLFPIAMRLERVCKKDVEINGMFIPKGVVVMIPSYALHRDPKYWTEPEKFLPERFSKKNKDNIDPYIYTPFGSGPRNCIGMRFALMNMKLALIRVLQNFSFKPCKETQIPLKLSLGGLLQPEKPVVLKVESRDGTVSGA
Summary of the method: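 20 nM human CYP3A4 with 25 uM Luciferin-PPXE (at KM) in 200 mM KPO4, preincubated 10 min with compound; NADPH regeneration started a 60 min RT reaction. Luciferin detected by luminescence, normalized to 57 uM ketoconazole as full inhibition.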

[8] = Cell Viability - LYMP2-001 (AID 921);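 note: 0% = DMSO only and full inhibition = tetraoctylammonium bromide control wells; nearly all actives have a fitted effect of over 70% in size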
Summary of the method: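 Steps: seed 2500 lymphoblastoid cells/well; 5 hr, 37 C; add compound; 24 hr, 37 C; CellTiter-Glo reagent, 30 min room temperature; read luminescence. Concentration-response modeled by Hill equation for AC50.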

[9] = MultiTox-Fluor Cytotoxicity Assay - LYMP1-001 - Dead Cells (AID 946);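 note: 0% = DMSO and 100% = tetraoctylammonium bromide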
Summary of the method: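 AC50 from Hill fit of concentration-response; data normalized to DMSO (basal) and 15 uM tetraoctylammonium bromide (100%). LYMP1-001 lymphoblastoid cells, 2500/well, 16 hr compound at 37 C; dead-cell protease fluorescence, Ex/Em 485/520.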

[10] = MultiTox-Fluor Cytotoxicity Assay - LYMP1-001 - Live Cells (AID 947);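 note: 0% = DMSO only and full inhibition = tetraoctylammonium bromide control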
[11] = Cell Viability - LYMP1-002 - Assay at 16 hr (AID 948);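 note: 0% = DMSO alone and full effect = 92 µM tetraoctylammonium bromide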
Summary of the method: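 Seed 2500 LYMP1-002 cells per well in complete medium and hold 5 hr at 37 C. Add compound across a concentration series and incubate 16 hr at 37 C. Add CellTiter-Glo, wait 30 min at room temperature, read luminescence.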

[12] = MultiTox-Fluor Cytotoxicity Assay - LYMP1-002 - Live Cells (AID 955); note: % is set by controls: 0 for no effect and ±100 for the full control effect
Summary of the method: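 Human lymphoblastoid LYMP1-002 cells, 2500/well in complete medium, rested 5 hr at 37 C, then exposed to compounds for 16 hr at 37 C. Live-cell protease cleavage of GF-AFC read by fluorescence (Ex/Em 405/510) after 60 min at room temperature; AC50 from Hill fits.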

[13] = MultiTox-Fluor Cytotoxicity Assay - LYMP1-003 - Dead Cells (AID 961);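 note: 0% = DMSO and 100% = tetraoctylammonium bromide; nearly all actives have a fitted effect of over 70% in size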
Summary of the method: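 Human lymphoblastoid LYMP1-003 cells (2500/well) were treated with compounds for 16 hr at 37 C in complete medium. Dead-cell protease release was read by bis-AAF-R110 fluorescence (Ex/Em 485/520). AC50 came from Hill fits, normalized to DMSO and 15 uM tetraoctylammonium bromide.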

[14] = MultiTox-Fluor Cytotoxicity Assay - LYMP1-003 - Live Cells (AID 962);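 note: 0% = DMSO only and full loss = 92 µM tetraoctylammonium bromide; cytotoxic hits lower the live-cell protease signal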
Summary of the method: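 LYMP1-003 human lymphoblastoid cells (2500/well) in complete medium were preincubated 5 hr at 37 C, then exposed to compounds for 16 hr at 37 C. Live-cell protease cleavage of GF-AFC read by fluorescence (Ex/Em 405/510); AC50 from Hill fits.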

[15] = Cell Viability - LYMP1-003 - Assay at 24 hr (AID 963);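 note: plate controls were DMSO only for no effect and tetraoctylammonium bromide positive control for full effect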
Summary of the method: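 Human lymphoblastoid LYMP1-003 cells (2500/well) were rested 5 hr at 37 C, then exposed to compounds in complete medium for 24 hr at 37 C. Cellular ATP was quantified by CellTiter-Glo luminescence, and AC50 values came from Hill fits of concentration-response data.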

[16] = Cell Viability - LYMP1-003 - Assay at 40 hr (AID 964); note: % is set by controls: 0 for no effect and ±100 for the full control effect; nearly all actives have a fitted effect of over 60% in size
Summary of the method: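 Human lymphoblastoid LYMP1-003 cells, 2500/well in complete medium, rested 5 hr at 37 C, then exposed to compounds for 40 hr at 37 C. Viability read as intracellular ATP by CellTiter-Glo luminescence; AC50 from Hill fits of concentration-response data.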

[17] = Cell Viability - LYMP2-003 (AID 965);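 note: cells exposed to compounds for 24 h before reading; 0% = DMSO only and full effect = 92 µM tetraoctylammonium bromide; nearly all actives have a fitted effect of over 50% in size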
Summary of the method: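 Seed 2500 lymphoblastoid cells/well; incubate 5 hr, 37 C; add compounds; incubate 24 hr, 37 C; add CellTiter-Glo, 30 min RT; read luminescence. AC50 from Hill fit.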

[18] = MultiTox-Fluor Cytotoxicity Assay - LYMP1-002 - Dead Cells (AID 960);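 note: 0% = DMSO and 100% = tetraoctylammonium bromide; nearly all actives have a fitted effect of over 60% in size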
Summary of the method: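 Human lymphoblastoid cells (LYMP1-002), 2500/well in complete medium, were exposed to compounds for 16 hr at 37 C. Dead-cell protease activity was read as bis-AAF-R110 fluorescence (Ex/Em 485/520), normalized to DMSO and 15 uM tetraoctylammonium bromide; AC50 from Hill fits.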

[19] = target: Cytochrome P450 3A4 (Homo sapiens) (UniProt P08684); test: qHTS Assay for Activators of Cytochrome P450 3A4 (AID 885); note: nearly all actives have a fitted effect of over 65% in size
Summary of the method: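 20nM CYP3A4 + 25uM Luciferin-PPXE (=KM), 200mM KPO4; cpd 10 min RT; NADPH regen, 60 min RT; stop w/ detection buffer, 20 min; luminescence. Normalized to 57 uM ketoconazole.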

BrC(Br)C(Br)Br
inactive: caspase-3 activation [1] -0.634% | outcome [2] | caspase-3 activation [3] 0.661% | outcome [4] | outcome [5] | Potency [6] | Potency [7] | Potency [8] | outcome [9] | outcome [10] | outcome [11] | outcome [12] | Potency [13] | Potency [14] | Potency [15] | Potency [16] | Potency [17]

CC(C)CCOC(=O)/C=C/c1ccccc1
inactive: caspase-3 activation [1] 0.297% | outcome [2] | caspase-3 activation [3] 1.34% | outcome [4] | outcome [5] | Potency [6] | Potency [7] | Potency [8] | outcome [9] | outcome [10] | outcome [11] | outcome [12] | outcome [18] | Potency [13] | Potency [14] | Potency [15] | Potency [16] | Potency [17]

Cc1ccccc1C(=O)O
inactive: caspase-3 activation [1] -0.934% | outcome [2] | caspase-3 activation [3] -0.229% | outcome [4] | outcome [5] | Potency [6] | Potency [7] | Potency [8] | outcome [9] | outcome [11] | outcome [12] | outcome [18] | Potency [13] | Potency [14] | Potency [15] | Potency [16] | Potency [17]

Nc1cc(Cl)c(N)c(Cl)c1
inactive: caspase-3 activation [1] -0.0656% | outcome [2] | caspase-3 activation [3] 1.21% | outcome [4] | outcome [5] | Potency [6] | outcome [19] | Potency [8] | outcome [9] | outcome [10] | outcome [11] | outcome [12] | Potency [13] | Potency [14] | Potency [15] | Potency [16] | Potency [17]

N#CCc1ccccc1[N+](=O)[O-]
inactive: caspase-3 activation [1] -0.803% | outcome [2] | caspase-3 activation [3] 1.83% | outcome [4] | outcome [5] | Potency [6] | Potency [8] | outcome [9] | outcome [10] | outcome [11] | outcome [12] | outcome [18] | Potency [13] | Potency [14] | Potency [15] | Potency [16] | Potency [17]

CC(C)c1ccccc1
inactive: caspase-3 activation [1] -1.25% | outcome [2] | caspase-3 activation [3] 0.504% | outcome [4] | outcome [5] | Potency [6] | Potency [7] | Potency [8] | outcome [9] | outcome [10] | outcome [11] | outcome [12] | outcome [18] | Potency [13] | Potency [14] | Potency [15] | Potency [16] | Potency [17]

CCCC(C)CO (stereo not given)
inactive: caspase-3 activation [1] 0.885% | outcome [2] | caspase-3 activation [3] 1.09% | outcome [4] | outcome [5] | Potency [6] | Potency [7] | Potency [8] | outcome [9] | outcome [11] | outcome [12] | outcome [18] | Potency [13] | Potency [14] | Potency [15] | Potency [16] | Potency [17]

CCCCC(CC)C(=O)O (stereo not given)
inactive: caspase-3 activation [1] 0.178% | outcome [2] | caspase-3 activation [3] -0.144% | outcome [4] | outcome [5] | Potency [6] | Potency [8] | outcome [9] | outcome [11] | outcome [12] | outcome [18] | Potency [13] | Potency [14] | Potency [15] | Potency [16] | Potency [17]

N#CC1(O)CCCCC1
inactive: caspase-3 activation [1] 0.158% | outcome [2] | caspase-3 activation [3] -0.143% | outcome [4] | outcome [5] | Potency [6] | Potency [8] | outcome [9] | outcome [10] | outcome [11] | outcome [12] | outcome [18] | Potency [13] | Potency [14] | Potency [15] | Potency [16] | Potency [17]

CCNS(=O)(=O)c1ccc(C)cc1
inactive: caspase-3 activation [1] -0.106% | outcome [2] | caspase-3 activation [3] -1.14% | outcome [4] | outcome [5] | Potency [6] | Potency [8] | outcome [9] | outcome [10] | outcome [11] | outcome [12] | outcome [18] | Potency [13] | Potency [14] | Potency [15] | Potency [16] | Potency [17]

C=C(C)C(N)=O
inactive: caspase-3 activation [1] -0.474% | outcome [2] | caspase-3 activation [3] -0.402% | outcome [4] | outcome [5] | Potency [6] | Potency [7] | Potency [8] | outcome [9] | outcome [11] | outcome [12] | outcome [18] | Potency [13] | Potency [14] | Potency [16] | Potency [17]

CC1CCC2CC1C2(C)C (stereo not given)
inactive: caspase-3 activation [1] 0.29% | outcome [2] | caspase-3 activation [3] 1.27% | outcome [4] | outcome [5] | Potency [6] | Potency [7] | Potency [8] | outcome [9] | outcome [11] | outcome [12] | outcome [18] | Potency [13] | Potency [14] | Potency [15] | Potency [16]

CSc1ccc(C=O)cc1
inactive: caspase-3 activation [1] -0.251% | outcome [2] | caspase-3 activation [3] 2.78% | outcome [4] | outcome [5] | Potency [6] | Potency [7] | Potency [8] | outcome [9] | outcome [10] | outcome [11] | outcome [12] | Potency [13] | Potency [14] | Potency [15] | Potency [16] | Potency [17]

CNC(=O)N(c1ccccc1)c1ccccc1
inactive: caspase-3 activation [1] 0.477% | outcome [2] | caspase-3 activation [3] 1.51% | outcome [4] | outcome [5] | Potency [6] | Potency [7] | Potency [8] | outcome [9] | outcome [11] | outcome [12] | outcome [18] | Potency [14] | Potency [16] | Potency [17]
